Results: PubChem BioAssay (EPA / NIEHS)
Records with an inconclusive call do not appear. Calls of active or inactive are those of the source. How the source made its calls: active means hit-call score of the fitted dose curve at least 0.9, where 1 is the maximum; inconclusive means response in the unintended direction; inactive means score below 0.9.

assay: ACEA_ER_AUC_viability: ACEA Biosciences xCELLigence Real-Time Cell Analysis on Estrogen Receptor Agonism for Viability (AID 2283782);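 further: continuous compound exposure with impedance area under curve over 80 h; hit means loss of impedance signal meaning reduced cell growth or viability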
In short: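 T-47D human breast cells in phenol red-free RPMI1640 with 10% charcoal-stripped FBS were dosed with an 8-point 1:4 dilution series from 100 uM top final concentration, in duplicate. Impedance-based growth was followed for 80 h; AUC analysed versus DMSO.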

Structure (SMILES) | AC50 | outcome
CCCCCCCCC1CCC(=O)O1 (stereo not given) | 67.5 µM (active) | –
C=CC(C)(CCC=C(C)C)OC(C)=O (stereo not given) | – | inactive
O=S(=O)(O)c1ccccc1 | – | inactive
O=C(O)C(F)(F)OC(F)(F)C(F)(F)OC(F)(F)C(F)(F)OC(F)(F)C(F)(F)C(F)(F)C(F)(F)F | 119 µM (active) | –
CC1CNCC(C)O1 (stereo not given) | – | inactive

assay: STM_H9_NormalizedViability: Cytotoxicity Assessment at 120 hours in the Stemina devTOX quickPredict H9 human embryonic stem cell (hESC)-based Assay (AID 2283784)
In short: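 Undifferentiated H9 hESCs kept pluripotent were exposed to compound, with media and chemical replaced every 24h. CellTiter-Fluor protease-substrate fluorescence was background-corrected and normalized per plate to the 0.1% DMSO vehicle; signal loss indicates reduced viability.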

Structure (SMILES) | AC50 | outcome
C=Cc1ccc(O)c(OC)c1 | 77.6 µM (active) | –
CC(C)(C)c1ccc(O)c(O)c1 | 86.5 µM (active) | –
Cn1sccc1=O | – | inactive
Oc1c(Cl)cc(Cl)cc1Sc1cc(Cl)cc(Cl)c1O | – | inactive
CC1=CC(=O)c2ccccc2C1=O | – | inactive
